From the supplement of paper PMC3414501 come the findings set out here.

Molecules are shown by their SMILES. Structures can show the parent of a compound that is named as a salt. Values without a mark were called inactive. Rule as the data show it: active = 2 or more and inactive = the rest.

This experiment deals with S. cerevisiae AD1-9 (efflux-pump deficient), vegetative growth in YPD. Kind of experiment: growth sensitivity score (doubling time z-score vs DMSO controls); higher = slower growth, strongly negative scores also mark growth inhibition (complete suppression), active = hit call of the paper. In short, it runs like this:
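Yeast (Saccharomyces cerevisiae BY4741 and AD1-9) was grown in rich medium in microtiter plates from a starting OD600 of 0.065, with optical density read every 15 min over 24 hours. The growth sensitivity score was the difference between compound and solvent-only means, divided by the solvent-only standard deviation. Every experiment had eight solvent-only wells.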
`O=c1c(O[C@@H]2O[C@H](CO)[C@H](O)[C@H](O)[C@H]2O)c(-c2ccc(O)c(O)c2)oc2cc(O)cc(O)c12` [Hyperoside] (stock concentration (mM, diluted 1:100): 8.8): the growth sensitivity score was 0.09.
Regarding `CCS(=O)(=O)CCn1c([N+](=O)[O-])cnc1C` [Tinidazole] (stock concentration (mM, diluted 1:100): 10), the growth sensitivity score is -0.62.
The value for `O=c1[nH]c(=O)n(C2CCCO2)cc1F` (stereo not drawn) [Ftorafur] (stock concentration (mM, diluted 1:100): 10) was -0.92; that for `COc1nc(C)nc(Cl)c1NC1=NCCN1` [Moxonidine hydrochloride] (stock concentration (mM, diluted 1:100): 9.2) was -1.22.
The same measure for `CN(CCOc1ccc(CC2SC(=O)NC2=O)cc1)c1ccccn1` (stereo not drawn) [Rosigltazone hydrochloride] (stock concentration (mM, diluted 1:100): 8.2): 0.66.
The value for `C[C@@H](c1ncncc1F)[C@](O)(Cn1cncn1)c1ccc(F)cc1F` [Voriconazole] (stock concentration (mM, diluted 1:100): 9.9) was 20.3 (active); that for `O=C1c2cccc3c2[C@H](CCC3)CN1[C@@H]1CN2CCC1CC2` [Palonosetron hydrochloride] (stock concentration (mM, diluted 1:100): 10) was 2.17 (active).
`COCCCOc1ccnc(C[S+]([O-])c2nc3ccccc3[nH]2)c1C` (stereo not drawn) [Rabeprazole] (stock concentration (mM, diluted 1:100): 10.6): the growth sensitivity score is 31.5 (active).
